Compound activity: PubChem BioAssay, National Center for Advancing Translational Sciences (NCATS)
B2AR arrestin = agonists driving beta-arrestin recruitment to human beta2-adrenergic receptor; 330,000 tested, 0.02% active; beta-arrestin recruitment to beta2AR, cell-based reporter; AID 492947; Potency, µM (series often up to 46.1 µM), for the others: top-dose activation, actives largely listed as activators;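 further: potency means the concentration at half of the fitted maximal effect; 0% = DMSO controls and full agonism = EC100 isoproterenol or metaproterenol; nearly all actives have a fitted effect of over 65% in size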
Target sequence (P07550 whole entry, looked up): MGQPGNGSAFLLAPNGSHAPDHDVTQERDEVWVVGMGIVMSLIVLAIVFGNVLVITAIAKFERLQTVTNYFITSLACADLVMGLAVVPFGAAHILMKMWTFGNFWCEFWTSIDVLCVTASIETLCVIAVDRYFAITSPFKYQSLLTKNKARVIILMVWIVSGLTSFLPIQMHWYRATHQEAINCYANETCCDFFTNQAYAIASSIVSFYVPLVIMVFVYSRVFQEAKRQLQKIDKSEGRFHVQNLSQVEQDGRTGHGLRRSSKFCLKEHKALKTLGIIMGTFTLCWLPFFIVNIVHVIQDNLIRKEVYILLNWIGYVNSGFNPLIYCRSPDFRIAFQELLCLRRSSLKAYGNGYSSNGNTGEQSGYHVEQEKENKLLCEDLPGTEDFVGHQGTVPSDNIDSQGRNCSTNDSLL
Giardia killer = Giardia lamblia killing; Giardia lamblia trophozoite viability; activity change, % at 7.66 µM, hits read low; 340,000 tested, 0.15% active; AID 540267; in the data active means activity change below about -80%; inconclusive means between about -30% and that limit;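 further: parasites exposed to compound for two days anaerobically before the ATP read; on the % scale 0 is the no-effect control and ±100 the full control effect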
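Luminescence from cellular ATP indicates surviving trophozoites (100 cells/well) following 48 hrs anaerobic compound treatment at 37 deg C; signal develops 15-30 min at room temperature.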
p53 reactivation = mutant p53 re-activation in reporter cells; H1299 p53-A138V BP100-luciferase reporter, luminescence, 24 h; Potency, µM (highest dose often 92.2 µM), without a hit: at the highest dose activity change, positive = activation, actives largely listed as activators; 320,000 tested, 0.063% active; AID 504706; further: potency means the concentration at half of the fitted maximal effect; % of control where 0% means no effect; nearly all actives have a fitted effect of over 45% in size
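H1299 (p53-null), stable ts p53-A138V + BP100-Luc; 1000 cells/well, Opti-MEM/10% FBS; cpd 4 pt, 1:5; 24 h, 37 deg C, 5% CO2; detection reagent 10 min RT; luminescence.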
Mito fusion yeast = blocks mitochondrial division or promotes mitochondrial fusion; AID 485298; S. cerevisiae fusion-defective mutant growth rescue, CellTiterGlo 48 h; 320,000 tested, 0.23% active; Potency, µM (top dose mostly 46.1 µM), without a hit: at the highest dose growth rescue (activation), actives largely listed as activators; further: potency means the concentration at half of the fitted maximal effect; % of control where 0% means no effect; nearly all actives have a fitted effect of over 45% in size
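Temperature-sensitive fusion-defective S. cerevisiae (e.g. fzo1-1, mgm1-5) were grown with compound in YPEG medium (3% ethanol, 3% glycerol) for 48 hours at 37C. Growth rescue was measured as viability by CellTiterGlo luminescence after 10 minutes at ambient.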
ClpP mod = qHTS Assay for Activators of ClpP; ATP-dependent Clp protease proteolytic subunit (Bacillus subtilis (strain 168)), P80244; purified B. subtilis ClpP, FRET peptide cleavage, 20 min; Potency, µM (doses to about 57.5 µM), for the others: at the top dose activity change, negative = active; 340,000 tested, 1.9% active; active means well fitted falling curve with a large enough effect; inconclusive means small, poorly fitted or top-dose-only effect; inactive means no such curve, though single readings can be large or run the other way; further: potency means the concentration at half of the fitted maximal effect; the source files actives as falling curves though it sought activators and does not explain the sign; nearly all actives have a fitted effect of over 65% in size
Target sequence (P80244 whole entry, looked up): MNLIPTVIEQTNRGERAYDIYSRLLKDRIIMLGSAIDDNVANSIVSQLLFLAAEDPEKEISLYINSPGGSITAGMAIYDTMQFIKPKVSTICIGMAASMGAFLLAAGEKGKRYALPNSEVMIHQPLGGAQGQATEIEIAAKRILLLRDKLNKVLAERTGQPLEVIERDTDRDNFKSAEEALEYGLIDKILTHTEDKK
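ClpP 10 microg/mL final, pH 8 Tris/KCl buffer with BSA, glycerol, Tween-20; compound pinned in; FRET-FV substrate; RT 20 min; Ex320/Em430; ΔFRET vs ADEP 5.8 microM, DMSO, no enzyme.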
uPA generation = inhibitors of cell surface uPA generation. 330,000 tested, 0.31% active. AID 540303. cell surface uPA generation assay, qHTS. Potency, µM (titrated, usually from 38.3 µM), inactives show top-dose activity change, negative = inhibition, hits mostly inhibitors; active means well fitted inhibition curve with a large enough effect; inconclusive means small, poorly fitted or top-dose-only effect; inactive means no such curve, though single readings can be large or run the other way; tested in mouse RAW 264.7 cells; further: potency means the concentration at half of the fitted maximal effect; on the % scale 0 is the no-effect control and ±100 the full control effect; nearly all actives have a fitted effect of over 55% in size
* hit, by the source's call; ? = inconclusive; · = not tested or not shown. Most compounds without a hit are left out; they make up all but 2.1% or so of the library. Unless noted, the call rests on the fitted dose curve; in most records, active means well fitted curve in the direction sought with a large enough effect; inconclusive means small, poorly fitted or top-dose-only effect, or another doubt; inactive means no such curve, though single readings can be large; an effect the other way counts as inactive or inconclusive.

SMILES | B2AR arrestin | Giardia killer | p53 reactivation | Mito fusion yeast | ClpP mod | uPA generation
COc1ccc(NC(=O)C(NS(=O)(=O)c2cccc3nsnc23)c2ccccc2)cc1 (configuration not stated) | · | · | · | · | -2.0% | ·
COc1ccc(OC)c(C(=O)CSc2nc3ncccc3[nH]2)c1 | 0.0% | 2.4 | -3.4% | -2.1% | 31.6µM* | -6.2%
O=C(O)CCN1C(=O)c2ccc(NC(=O)c3cccs3)cc2C1=O | -0.7% | 2.8 | -9.0% | -4.5% | 31.6µM* | 2.3%
COc1ccc(Oc2c(C)oc3c(CN(C)C)c(O)ccc3c2=O)cc1 | -0.6% | -8.9 | 2.4% | 4.3% | 28.2µM* | ·
COCCNc1nc2cc(-c3ccccc3)sc2c(=O)n1C | · | · | · | · | 4.8% | ·
Cc1ccc(S(=O)(=O)N(CC(=O)Nc2c(C)cccc2C)c2cccc(Cl)c2)cc1 | · | · | · | · | -27.1% | ·
Nc1c(-c2ccccc2)nc(Cl)nc1-c1ccccc1 | -0.1% | -4.7 | 20.0% | -2.5% | 31.6µM* | -4.6%
CCc1ccc(NC(=O)CSC2=Nc3ccccc3C3=NC(CC(=O)NC4CCCCC4)C(=O)N23)cc1 (configuration not stated) | · | · | · | · | -0.3% | ·
CCOC(=O)C(C)Oc1ccc2c(CC)cc(=O)oc2c1C (configuration not stated) | -0.1% | 17.1 | -4.0% | 2.9% | 17.8µM* | -5.7%
O=C(O)Cn1nnc2ccccc21 | -0.7% | 1.3 | 0.4% | -1.8% | 0.0% | -0.8%
Cc1ccc(-c2cc3nc(-c4ccc(Br)cc4)cc(N)n3n2)cc1 | -1.0% | -23.3 | 4.0% | 25.8% | 28.2µM* | 2.7%
Cc1ccccc1/C=N\NC(=O)c1csnn1 | -0.5% | 8.3 | 13.9% | -0.7% | 3.1% | -4.0%
Cc1cc(C)cc(NC(=O)Cn2c(-c3ccccc3Cl)nc3ccccc32)c1 | -0.8% | -15.1 | 21.9% | -3.7% | 28.2µM* | 1.4%
Cc1ccc(S(=O)(=O)Nc2nc3ccccc3nc2NCc2ccco2)cc1C | -0.9% | -4.7 | 10.7% | 3.8% | 28.2µM* | 4.2%
CC1CCN(S(=O)(=O)c2ccc3[nH]ccc3c2)CC1 | · | · | · | · | -2.7% | ·
CCC(C)Sc1ccc(-c2nc3ccc(C)cn3c2NCc2ccccc2)cc1OC (configuration not stated) | 0.0% | -1.4 | 16.2% | -3.8% | 3.9% | 5.62µM*
O=C(NCc1ccccc1)Nc1cccn(Cc2cccc(F)c2)c1=O | -0.5% | -7.7 | ? | -7.3% | 35.5µM* | -0.4%
Cc1ccc(Nc2ccc(C(=O)O)cc2N)cc1 | -0.2% | -7.3 | 21.9% | 4.7% | -24.6% | 3.2%
Cc1cccn2c(=O)c3cc(C(=O)N(C)C)n(C)c3nc12 | -0.9% | -12.0 | ? | 2.5% | 15.8µM* | -0.6%
O=C(Nc1cccnc1)c1ccc(Cl)c(S(=O)(=O)N2CCCCC2)c1 | 0.3% | -14.1 | -16.8% | -1.7% | 0.3% | 0.8%
Cc1ccc(CSc2nc(-c3cccs3)ccc2C#N)cc1 | · | · | · | · | 3.6% | ·
CCCCN(CC)C(=O)C1CCCN(c2ncnc3c2nc2n3CCCCC2)C1 (configuration not stated) | · | · | · | · | -1.2% | ·
COC(=O)c1sccc1S(=O)(=O)N(CC(=O)Nc1c(C)cccc1C)c1ccc(C)c(C)c1 | · | · | · | · | 0.5% | ·
Cc1cccc(CCN=c2c([N+](=O)[O-])nn(-c3ccccc3)n2O)c1 | -0.1% | -90.8* | ? | 7.0% | -5.2% | ?
COc1ccc2oc(C(=O)OCC(=O)N(Cc3ccccc3)C(C)C)c(C)c2c1 | -0.2% | 13.2 | -2.7% | 12.6% | 31.6µM* | -8.0%
SMILES | B2AR arrestin | Giardia killer | p53 reactivation | Mito fusion yeast | ClpP mod | uPA generation
COc1cc2c(cc1OC)CN(C(=O)/C=C/c1cccs1)CC2 | -0.7% | 6.0 | 0.7% | 3.4% | -5.4% | 3.16µM*
COc1ccc(OC)c(NC(=O)NNC(=O)COc2ccc(-c3ccccc3)cc2)c1 | -0.1% | -10.6 | 3.3% | -3.1% | 3.5% | 9.0%
CC1=C(C(=O)Nc2ccc(C)cn2)C(c2cnn(C)c2)C2=C(CCCC2=O)N1 (configuration not stated) | 0.9% | 6.1 | -3.1% | 5.7% | 6.31µM* | 3.9%
CCCn1c(N)c(N(CCOC)C(=O)c2cc3c(s2)CCC(CC)C3)c(=O)[nH]c1=O (configuration not stated) | -0.1% | 3.4 | -13.1% | 1.0% | 12.6µM* | -2.1%
CCOC(=O)c1c(-c2ccccc2)csc1NC(=O)C(C)NCCCN1CCOCC1 (configuration not stated) | -1.3% | 12.9 | -0.8% | 10.5% | -5.0% | -3.7%
Cc1ccc(C(=O)Nc2ccc(S(=O)(=O)O)c3cc(S(=O)(=O)O)cc(S(=O)(=O)O)c23)cc1NC(=O)c1cccc(NC(=O)Nc2cccc(C(=O)Nc3cc(C(=O)Nc4ccc(S(=O)(=O)O)c5cc(S(=O)(=O)O)cc(S(=O)(=O)O)c45)ccc3C)c2)c1 | · | · | · | 16.4µM* | -3.2% | ·
C=CC(=O)Nc1ccc(Br)cc1 | -0.3% | 1.9 | 2.9% | 9.3% | 15.8µM* | -23.9%
Cc1ccc(C2CC(c3cccs3)=NN2C(=O)CSc2nc3ccccc3o2)cc1 (configuration not stated) | 3.0% | -9.1 | 5.9% | -0.7% | 14.1µM* | 3.2%
Cc1ccc(-c2cc(C(=O)N/N=C/c3ccc([N+](=O)[O-])o3)c3ccccc3n2)o1 | -1.2% | -92.3* | 20.1% | -8.1% | -3.1% | -18.4%
O=C(COc1ccccc1-c1ccccc1)NN=C1CCCC1 | -0.9% | -4.2 | 6.9% | -14.6% | 1.0% | 10µM*
O=C(NCC1CCCO1)c1cnn2c(C(F)F)cc(C3CC3)nc12 (configuration not stated) | 0.3% | 8.4 | -2.2% | 2.0% | -8.9% | -8.0%
CC1=C(C(=O)Nc2ccccc2)C(c2ccc(O)cc2)n2nc(-c3ccc(Cl)cc3)nc2N1 (configuration not stated) | · | · | · | · | 1.6% | ·
COc1ccc(-n2c(SCC(N)=O)nnc2-c2ccco2)cc1 | -1.2% | -9.7 | -1.8% | 2.3% | -1.4% | 13.4%
COCCNc1nc(-c2cc(F)ccc2C)c2sc(-c3ccccc3)cc2n1 | · | · | · | · | 4.6% | ·
O=S(=O)(c1cccc(-c2cn3cc(Cl)ccc3n2)c1)N1CCOCC1 | 0.0% | -0.2 | -11.7% | -1.3% | 28.2µM* | ·
Cc1ccc(-c2c(C3C4C=CCCC4(C)C(=O)N3Cc3ccccc3)ccc3ccccc23)cc1 (configuration not stated) | · | 8.5 | · | · | · | ·
CN(C)c1nc(SCCOC(=O)Nc2ccccc2)nc(N(C)C)n1 | -1.5% | -24.4 | 8.4% | 2.3% | -5.9% | 2.8%
CCOC(=O)c1[nH]c2ccc(OC)cc2c1NC(=O)CCN1CCCC(C)C1 (configuration not stated) | 0.1% | -1.5 | -3.7% | 0.5% | 31.6µM* | 4.6%
O=C(O)/C=C/c1ccc2ccccc2c1 | · | · | · | · | 4.0% | ·
O=C(c1ccc(CN2CCc3ccccc3C2)cc1)N1CCc2ccccc2C1 | -0.3% | -0.3 | 22.4% | 0.2% | 5.1% | 5.5%
C=CCn1c(COc2cccc3cccnc23)nnc1SCC(=O)O | -0.4% | 13.4 | -5.8% | -4.8% | 28.2µM* | 2.4%
CN(C)c1ccc(N=Cc2nc(-c3ccccc3)oc2O)cc1 | -1.0% | 17.7 | 4.8% | -0.6% | 22.4µM* | -3.8%
O=C1c2cccc3cccc(c23)C(=O)N1OS(=O)(=O)c1ccccc1 | -0.1% | 0.8 | 22.5% | -6.7% | 28.2µM* | 2.2%
